Reference: the OligoGym collection

Biological target: FEZ1
Assay: pooled miR-30 sensor sort-seq; sequence = guide strand
Conditions: shRNA

Row | Sequence | sensor-assay potency score (higher = more potent)
1 | ATTACTAGCACTAGAAGCCAAC | -1.45
2 | TTCTCGTAAGGAATGACTGTGT | -0.149
3 | TTGTCTGTCAGAGCATCCCAAA | -1.44
4 | TAGTCTTAAGAGTATAAGCTGT | -0.799
5 | TGAACCTCAATAAGCACCGTGA | -0.29
6 | ATGAACCATAGAAACACTGGGG | -0.474
7 | TTGAAGCTGATTATTTCGGAAG | -0.859
8 | TCAAACTCCAGCTCGTCCCGGC | 0.386
9 | TTGCTCAGTGACCTCCTGCAGC | -0.806

Biological target: FFAR2
Assay: as above
Conditions: shRNA

Row | Sequence | sensor-assay potency score (higher = more potent)
10 | TCTCGTAGCAGGTAATTTCATT | -0.802
11 | TTATCGGTGAAGTTCTCGTAGC | -0.593
12 | TAGATGCTGCTGTAGAAGCCAA | -0.865
13 | TTTTTCTCTGGTGATACCCCAC | -0.286
14 | TAAGCCATGAGGATCAAGGAGC | -1.02
15 | TGAGTGAACTGAACACCACGGC | 0.269
16 | TAGCAGGTAATTTCATTGCCAC | -0.783
17 | TCGGTGAAGTTCTCGTAGCAGG | -0.822
18 | TTGAGTGAACTGAACACCACGG | 0.516
19 | TCGTGTTCAAGTATTGAACGAT | -0.455
20 | TTCTCCTTGACCCACACCCCTG | -1.59
21 | TTCATTGCCACTTCTGACCTGC | 0.752

Biological target: FGA
Assay: as above
Conditions: shRNA

Row | Sequence | sensor-assay potency score (higher = more potent)
22 | TAAGTCTTTGGCAATGACCTGT | 0.441
23 | TTCAGTGATCCATCCATTCTTT | -0.0325
24 | TATTCTGTTTGTAAAATCTTGA | -0.477
25 | TAAATTGTTTGCTGTAACTTGA | -0.0308
26 | TTTTTCTATGACTTTGCGCTTC | -0.192
27 | TGTCTTTCCACAACCCTTGGGC | 0.289
28 | TGTAGTTCCAGTCTTCATCAGA | -0.66
29 | TTGACTTCATCAATCAACCCTT | -0.0172
30 | TTGATTGACTTCATCAATCAAC | -0.764
31 | TATTGTTCTTCTGATATTCAAA | -1.2
32 | TTGTAGTCTTGCCAGGTCCGGT | -0.917
33 | TTGTAGAGAATCTCAACTGCTT | 0.304
34 | TTCAGGACTTCAATTCTGCTTC | -0.0905
35 | TTAGGTTGTAGAGAATCTCAAC | -0.726
36 | TTCTGCACAGTTCTCTTCCCAC | -0.744
37 | TTTAGCTACAGTACAAAGGATA | -0.909
38 | TTCTATGACTTTGCGCTTCAGG | -0.597
39 | TAACTCCATTCTCATCTGCGGC | -1.53
40 | TCAATCAACCCTTTCATCCTGC | 0.452
